Compound activity deposited in PubChem BioAssay by National Center for Advancing Translational Sciences (NCATS).
TrxR1 inh – inhibitors of rat thioredoxin reductase 1. O89049. recombinant rTrxR1, NADPH fluorescence consumption, selenite substrate. Potency, µM (top dose mostly 114 µM), inactives show at the top dose activity change, negative = inhibition, usual class: inhibitors. 390,000 compounds, 1% hits; note: potency is the fitted concentration of half-maximal effect; % is set by controls: 0 for no effect and ±100 for the full control effect; nearly all actives have a fitted effect of over 65% in size
Target sequence (O89049 whole entry, looked up): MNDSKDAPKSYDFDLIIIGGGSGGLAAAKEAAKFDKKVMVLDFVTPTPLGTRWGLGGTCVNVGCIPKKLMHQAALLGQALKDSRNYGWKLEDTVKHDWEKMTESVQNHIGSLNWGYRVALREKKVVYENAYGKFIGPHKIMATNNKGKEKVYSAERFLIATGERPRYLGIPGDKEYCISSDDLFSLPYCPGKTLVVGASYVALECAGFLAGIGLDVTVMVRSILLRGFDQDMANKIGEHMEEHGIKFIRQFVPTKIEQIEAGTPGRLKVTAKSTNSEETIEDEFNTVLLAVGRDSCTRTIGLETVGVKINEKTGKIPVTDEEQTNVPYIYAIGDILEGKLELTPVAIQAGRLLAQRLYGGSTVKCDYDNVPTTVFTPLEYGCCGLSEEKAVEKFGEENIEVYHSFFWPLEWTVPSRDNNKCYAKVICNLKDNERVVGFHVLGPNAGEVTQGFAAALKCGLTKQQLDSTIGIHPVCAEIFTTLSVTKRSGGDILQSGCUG
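Rat TrxR1 (90 nM in the dispensed reagent) was pre-reduced with 400 uM NADPH for 5 min at room temperature, then incubated with compound for 15 min. After 400 uM selenite was added, NADPH fluorescence (Ex 340/Em 450 nm) was followed for 8 min.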
Anesthetic bind – candidate novel general anesthetic via apoferritin binding. P02791. apoferritin/1-aminoanthracene competitive binding, fluorescence. Potency, µM (doses to about 77.5 µM), inactives show at the highest dose activity change, negative = displacement, usual class: inhibitors. 350,000 compounds, 0.074% hits; note: potency is the fitted concentration of half-maximal effect; % is set by controls: 0 for no effect and ±100 for the full control effect; nearly all actives have a fitted effect of over 20% in size
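Apoferritin-based anesthetic binding model; compound displacement of fluorescent 1-AMA measured as endpoint fluorescence after 10 minutes at room temperature, scaled to free-ligand and complex controls.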
GALK inh – galactokinase (human) inhibition | P51570 | Purified GALK, Kinase-Glo residual ATP luminescence | Potency, µM (highest dose often 57.5 µM), inactives show at the top dose activity change, negative = inhibition, hits mostly inhibitors | 270,000 compounds, 0.007% hits; note: potency is the fitted concentration of half-maximal effect; % is set by controls: 0 for no effect and ±100 for the full control effect
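Galactose (100 uM) and ATP (35 uM) were turned over by 5 nM GALK for 1 h at RT. Kinase-Glo Plus then converted the remaining ATP into a luminescent signal.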
TrxR1 substrate – is turned over as a substrate by rat TrxR1; O89049; purified TrxR1 substrate turnover, NADPH consumption readout; Potency, µM (series often up to 114 µM), inactives show top-dose activity change, negative = substrate turnover; 390,000 compounds, 0.01% hits; note: potency is the fitted concentration of half-maximal effect; % is set by controls: 0 for no effect and ±100 for the full control effect; nearly all actives have a fitted effect of over 50% in size
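Rat TrxR1, dispensed at 90 nM, was prereduced with 400 uM NADPH (final) for 5 min at ~22 deg C, then incubated with compound 15 min before 400 uM selenite. A first-read NADPH fluorescence drop versus no-compound background flagged substrates.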
mIDH1 inhibitor – blocks human mutant IDH1 R132H enzyme | O75874 | IDH1-R132H enzyme, NADPH consumption, diaphorase/resazurin fluorescence | Potency, µM (doses to about 76.6 µM), for inactives: at the highest dose activity change, negative = inhibition, usual class: inhibitors | 390,000 compounds, 0.093% hits; note: potency is the fitted concentration of half-maximal effect; % is set by controls: 0 for no effect and ±100 for the full control effect; nearly all actives have a fitted effect of over 65% in size
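IDH1-R132H (0.5 ug/mL) preincubated 30 min with compound, then NADPH (0.016 mM) and alpha-KG (2 mM) added; 80 min at RT, pH 7.5. Remaining NADPH coupled via diaphorase/resazurin to fluorescence (540/590 nm); concentration-response curves normalized to no-enzyme control.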
PKM2 act – PKM2 (human) enzyme activation. P14618. purified PKM2, Kinase-Glo ATP luminescence, activation; response scale: 0% is enzyme alone, no compound. Potency, µM (titrated, usually from 57.5 µM), inactives show top-dose activation, most hits filed as activators. 260,000 compounds, 0.34% hits. AID 1631; note: potency is the fitted concentration of half-maximal effect; % is set by controls: 0 for no effect and ±100 for the full control effect; nearly all actives have a fitted effect of over 55% in size
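ATP formation by purified human PK-M2, quantified via coupled luciferase luminescence after 1 h at room temperature with 0.1 mM ADP and 0.5 mM PEP final.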
Resorufin autofl – counter-screen for mutant IDH1 inhibitors: fluorescence interference | shares compounds with mIDH1 inhibitor | AID 623980 | 750 tested, under 10 active | Resorufin detection reagent fluorescence interference, cell-free | inhibition of signal, % at 51.2 µM;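 note: 0% = wells with normal resorufin and full inhibition = wells lacking resorufin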
WT IDH1 inh – wild-type IDH1 (human) inhibition counterscreen; 750 compounds, 9% hits; WT IDH1 enzyme, NADPH diaphorase/resazurin fluorescence; Potency, µM (titrated, usually from 115 µM), for inactives: top-dose activity change, negative = inhibition, usual class: inhibitors; shares compounds with mIDH1 inhibitor;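 note: potency is the fitted concentration of half-maximal effect; 0% = full WT IDH1 enzyme control and full inhibition = no enzyme wells; nearly all actives have a fitted effect of over 55% in size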
mIDH1 confirm – mutant IDH1 (human) inhibition, confirmed | shares compounds with mIDH1 inhibitor | IDH1 R132H enzyme, NADPH diaphorase/resazurin fluorescence | Potency, µM (series often up to 76.6 µM), for inactives: top-dose activity change, negative = inhibition, usual class: inhibitors | 750 compounds, 83% hits; note: potency is the fitted concentration of half-maximal effect; nearly all actives have a fitted effect of over 50% in size
Numbers without * were called inactive; u = inconclusive; x = no result given; [ ] = dose if it differs, or a comment. Hits are enriched below; roughly 1.3% of the tested compounds scored in any of these assays. Calls come from the whole dose curve; as a rule, active = well fitted curve in the direction sought with a large enough effect; inconclusive = small, poorly fitted or top-dose-only effect, or another doubt; inactive = no such curve, though single readings can be large; an effect the other way counts as inactive or inconclusive.

SMILES	TrxR1 inh	Anesthetic bind	GALK inh	TrxR1 substrate	mIDH1 inhibitor	PKM2 act	Resorufin autofl	WT IDH1 inh	mIDH1 confirm
Cc1cc(NS(=O)(=O)c2ccc(NS(=O)(=O)c3ccc(CC(C)C)cc3)cc2)nc(C)n1	8%	-3%	2%	10%	18µM*	-6%	0	2%	16µM*
O=C1C(F)=CC(COC(c2ccccc2)(c2ccccc2)c2ccccc2)OC1n1cc(F)c(=O)[nH]c1=O (configuration not stated)	-60%[57.1 µM]	x	x	10%[57.1 µM]	26µM*	x	-3	50µM*	11µM*
CCOC(=O)c1ccc(N2C(=O)c3n[nH]c(-c4cccs4)c3C2c2cccc(O)c2)cc1 (configuration not stated)	-5%	u	x	-5%	u	x	4	0%	16µM*
CCN(CC)C(=O)c1sc2c(c1C)c(=O)n(CCc1ccccc1)c(=O)n2Cc1cccc(Cl)c1	16%[57.1 µM]	100%	x	5%[57.1 µM]	32µM*	x	-6	3%	11µM*
Cc1cccc(-n2c(SCC(=O)Nc3ccccc3Cl)nc3n[nH]c(C)c3c2=N)c1	22%[57.1 µM]	-23%	x	2%[57.1 µM]	u	x	-9	-2%	25µM*
O=C(Nn1c(C2CCCCC2)nc2ccccc2c1=O)c1ccc([N+](=O)[O-])cc1	-9%[57.1 µM]	-3%	0%	-1%[57.1 µM]	u	-6%	6	1%	-30%
CC(C)CN(CC(C)C)c1ccc(/C=C/c2nc3ccccc3s2)cc1	65%	x	x	3%	x	x	x	x	x
O=c1[nH]c(SCc2ccc(Br)cc2)nc2c1CCCC2	12%	-3%	x	7%	x	x	x	x	x
CC(C)NC(=O)CCS(=O)(=O)c1cccc2nonc12	-32%[57.1 µM]	3%	5%	15%[57.1 µM]	9%	-2%	x	x	x
CC1(C)Cc2c(ccc3ccccc23)/C(=C/C(=O)N2CCCCC2)N1	35%[57.1 µM]	-8%	-4%	19%[57.1 µM]	4%	2%	x	x	x
COc1ccc(Br)cc1CNC(=O)c1ccc2c(c1)nc1n2CCCCC1	8%[57.1 µM]	-6%	x	0%[57.1 µM]	2%	x	x	x	x
CN1C=CC2=C(C#N)C(N)C(C#N)(C#N)[C@H](c3ccccc3)[C@H]2C1 (some centres not stated)	13%	74%	2%	40%	u	-1%	2	38%	u
CCCCOc1ccc(CC(=O)N(C)O)cc1	13%	x	x	7%	x	x	x	x	x
COc1ccccc1NC(=O)CN1CCCN(S(=O)(=O)c2ccc(Br)cc2)CC1	12%	75%	x	-7%	-9%	x	x	x	x
CCOC(=O)c1ccc(N2C(=O)c3n[nH]c(C)c3C2c2cccc(Br)c2)cc1 (configuration not stated)	28%	51%	x	-3%	u	x	-7	-1%	25µM*
Cc1ccc2c(c1)c1c3n2CCN(C(=O)CCl)C3CCC1 (configuration not stated)	7.9µM*	3%	-6%	10%	46µM*	5%	-1	u	16µM*
CC(C)(C)OC(=O)N1CCC(c2cc(=O)n3[nH]cc(C(=O)NC4CCCC4)c3n2)CC1	0%	-13%	3%	21%	-31%	3%	x	x	x
